# Results from publication PMC6925144, “A prospective compound screening contest identified broader inhibitors for Sirtuin 1” (Scientific Reports, 2019).
# Target: NAD-dependent deacetylase Sirtuin 1 (human, UniProt Q96EB6)
# Assay: primary screen, percent inhibition; higher = more effect of the substance
# Set-up: mean of n = 4
# Settings: 10 µM
# Experimental: Note that the inhibitory assay was conducted with NAD+.
# Sequence of NAD-dependent deacetylase Sirtuin 1 (Q96EB6 2-747 limits assumed): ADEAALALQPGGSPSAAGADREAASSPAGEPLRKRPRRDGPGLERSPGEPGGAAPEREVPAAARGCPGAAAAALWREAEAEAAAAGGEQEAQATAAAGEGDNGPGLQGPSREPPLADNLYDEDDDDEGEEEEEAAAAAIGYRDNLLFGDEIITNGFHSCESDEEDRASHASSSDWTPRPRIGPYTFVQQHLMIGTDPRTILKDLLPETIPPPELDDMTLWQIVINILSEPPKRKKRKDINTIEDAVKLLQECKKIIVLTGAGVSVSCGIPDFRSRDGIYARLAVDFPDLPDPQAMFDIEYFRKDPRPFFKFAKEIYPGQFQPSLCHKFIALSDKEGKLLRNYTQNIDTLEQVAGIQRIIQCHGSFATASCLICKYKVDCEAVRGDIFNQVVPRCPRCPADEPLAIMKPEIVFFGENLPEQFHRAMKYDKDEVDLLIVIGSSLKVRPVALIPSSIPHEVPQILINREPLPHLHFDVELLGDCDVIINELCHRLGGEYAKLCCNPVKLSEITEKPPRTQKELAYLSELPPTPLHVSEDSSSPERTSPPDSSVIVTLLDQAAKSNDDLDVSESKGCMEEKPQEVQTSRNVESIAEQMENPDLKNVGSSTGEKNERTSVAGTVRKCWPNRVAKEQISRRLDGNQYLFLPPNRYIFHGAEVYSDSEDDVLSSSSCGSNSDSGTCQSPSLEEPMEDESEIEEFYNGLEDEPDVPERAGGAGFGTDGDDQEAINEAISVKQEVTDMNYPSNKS
Compound,TSA(without NAD+) / Inhibitory assay (Promega kit) / Mean (%),TSA(with NAD+) / Inhibitory assay (Promega kit) / Mean (%)
Cc1cc(F)ccc1N1CCCC(Nc2ccc3nnnn3n2)C1 (centres unmarked),6.7,
COc1ccc(NC(=O)CSc2nnc(Nc3ccc(SC(F)F)cc3)s2)cc1OC,16.2,
O=C1/C(=C/NNC(=O)C23CC4CC(CC(C4)C2)C3)c2ccccc2C(=O)N1Cc1ccccc1,-173,
Cc1ccc(C(C)(C)C)cc1S(=O)(=O)Nc1cccc(C(=O)NNC(=O)c2cccc(S(=O)(=O)Nc3cccc(C(F)(F)F)c3)c2)c1,-8.09,
O=C(CSc1nnnn1-c1ccc(O)cc1)N1N=C(c2ccc3ccccc3c2)CC1c1ccccc1 (centres unmarked),28.5,
Cc1ccc(C(=O)Nc2nc3ccc(NS(=O)(=O)c4ccc5c(c4)CCC(=O)N5)cc3s2)s1,31.3,
Cc1nc(N2CCC(C(N)=O)CC2)c2c3c(sc2n1)CCCCC3,14.5,
Oc1cccc2c1Cc1c-2nc2ccc(Cl)cc2c1-c1ccccc1Cl,,24.3
